Experimental findings from paper PMC11006913 are described below.

Holding throughout (assay): PBM; 200 nM protein, PBS
Common to all, as to details: dsDNA, one strand shown

Assay [1] has as its target HOXB9 (Homo sapiens, UniProt P17482 171-250, T197M).
For assay [2], the target named is HOXB6 (Homo sapiens, UniProt P17509 132-218, K202E).
For assay [3], the target named is HOXB9 (Homo sapiens, UniProt P17482 171-250).
The target of assay [4] is T1, NKX2-6 (Homo sapiens, UniProt A6NCS4 118-204, R150C).
T1 sequence: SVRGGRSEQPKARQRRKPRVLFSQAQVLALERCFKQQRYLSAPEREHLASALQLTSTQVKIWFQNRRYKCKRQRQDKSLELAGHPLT

Assay [5] concerns the target HOXB9 (Homo sapiens, UniProt P17482 171-250, R186Q).
In assay [6] the target is HOXB6 (Homo sapiens, UniProt P17509 132-218).
In assay [7] the target is HOXA7 (Homo sapiens, UniProt P31268 116-202).
Assay [8] concerns the target HOXA7 (Homo sapiens, UniProt P31268 116-202, W177C).
For assay [9], the target named is HOXC10 (Homo sapiens, UniProt Q9NYD6 254-340).
The target of assay [10] is HOXC10 (Homo sapiens, UniProt Q9NYD6 254-340, K271E).
In assay [11] the target is HOXC9 (Homo sapiens, UniProt P31274 178-260, K195R).
Assay [12] concerns the target HOXC9 (Homo sapiens, UniProt P31274 178-260).
The target of assay [13] is HOXD13 (Homo sapiens, UniProt P35453 263-343, T313R).
Assay [14] concerns the target HOXC9 (Homo sapiens, UniProt P31274 178-260, R193K).
The target in assay [15] is HOXD13 (Homo sapiens, UniProt P35453 263-343).
Assay [16] deals with HOXD13 (Homo sapiens, UniProt P35453 263-343, T313A).
The target of assay [17] is HOXC9 (Homo sapiens, UniProt P31274 178-260, R222W).
Assay [18] concerns the target ALX3 (Homo sapiens, UniProt O95076 139-225, N203Q).
Assay [19] concerns the target T2, PAX4 (Homo sapiens, UniProt O43316 9-242, F177V).
T2 sequence: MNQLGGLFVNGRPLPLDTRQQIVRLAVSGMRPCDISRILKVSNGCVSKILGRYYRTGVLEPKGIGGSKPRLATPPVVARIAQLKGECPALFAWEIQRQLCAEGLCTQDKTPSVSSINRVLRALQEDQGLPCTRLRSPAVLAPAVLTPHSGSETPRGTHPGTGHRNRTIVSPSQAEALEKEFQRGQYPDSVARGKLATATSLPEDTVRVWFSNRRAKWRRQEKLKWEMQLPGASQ

Assay [20] concerns the target ALX3 (Homo sapiens, UniProt O95076 139-225).
Assay [21] has as its target ALX3 (Homo sapiens, UniProt O95076 139-225, L168Q).
In assay [22] the target is ALX3 (Homo sapiens, UniProt O95076 139-225, L168V).
For assay [23], the target named is ALX3 (Homo sapiens, UniProt O95076 139-225, N203S).
Assay [24] deals with MSX2 (Homo sapiens, UniProt P35548 130-214, R199I).
In assay [25] the target is MSX2 (Homo sapiens, UniProt P35548 130-214).
The target in assay [26] is MSX2 (Homo sapiens, UniProt P35548 130-214, F161Y).
Chain of MSX2 (Homo sapiens, UniProt P35548 130-214, F161Y) (P35548 130-214 F161Y): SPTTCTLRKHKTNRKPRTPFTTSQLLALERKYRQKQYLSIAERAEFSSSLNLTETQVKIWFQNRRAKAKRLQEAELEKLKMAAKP

Chain of HOXB9 (Homo sapiens, UniProt P17482 171-250, T197M) (P17482 171-250 T197M): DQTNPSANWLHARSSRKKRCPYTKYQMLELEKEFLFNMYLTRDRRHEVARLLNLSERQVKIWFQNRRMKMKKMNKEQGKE
Chain of HOXB9 (Homo sapiens, UniProt P17482 171-250, R186Q) (P17482 171-250 R186Q): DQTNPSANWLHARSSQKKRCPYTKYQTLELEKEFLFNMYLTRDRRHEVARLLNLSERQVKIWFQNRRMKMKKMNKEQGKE
Chain of HOXD13 (Homo sapiens, UniProt P35453 263-343) (P35453 263-343): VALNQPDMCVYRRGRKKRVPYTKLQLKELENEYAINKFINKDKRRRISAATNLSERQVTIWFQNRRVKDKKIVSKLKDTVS
Chain of HOXC10 (Homo sapiens, UniProt Q9NYD6 254-340, K271E) (Q9NYD6 254-340 K271E): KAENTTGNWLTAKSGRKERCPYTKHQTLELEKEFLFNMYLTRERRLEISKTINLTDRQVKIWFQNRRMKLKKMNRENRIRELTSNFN
Chain of HOXB9 (Homo sapiens, UniProt P17482 171-250) (P17482 171-250): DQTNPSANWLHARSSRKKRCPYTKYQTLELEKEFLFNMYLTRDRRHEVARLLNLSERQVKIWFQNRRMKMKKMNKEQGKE
Chain of HOXD13 (Homo sapiens, UniProt P35453 263-343, T313R) (P35453 263-343 T313R): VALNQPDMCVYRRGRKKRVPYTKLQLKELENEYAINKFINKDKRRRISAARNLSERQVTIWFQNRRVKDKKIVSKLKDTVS
Chain of HOXD13 (Homo sapiens, UniProt P35453 263-343, T313A) (P35453 263-343 T313A): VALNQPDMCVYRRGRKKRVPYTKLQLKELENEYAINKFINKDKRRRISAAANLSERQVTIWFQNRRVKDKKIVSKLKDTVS
Chain of HOXC9 (Homo sapiens, UniProt P31274 178-260) (P31274 178-260): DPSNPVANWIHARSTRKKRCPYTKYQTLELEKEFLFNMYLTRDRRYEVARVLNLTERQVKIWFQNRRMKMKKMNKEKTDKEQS
Chain of HOXC9 (Homo sapiens, UniProt P31274 178-260, K195R) (P31274 178-260 K195R): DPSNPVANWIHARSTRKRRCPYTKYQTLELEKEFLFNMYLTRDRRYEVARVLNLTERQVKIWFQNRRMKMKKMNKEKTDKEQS
Chain of HOXA7 (Homo sapiens, UniProt P31268 116-202, W177C) (P31268 116-202 W177C): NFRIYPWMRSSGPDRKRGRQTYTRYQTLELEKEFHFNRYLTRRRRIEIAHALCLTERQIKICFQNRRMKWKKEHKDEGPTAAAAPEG
Chain of HOXA7 (Homo sapiens, UniProt P31268 116-202) (P31268 116-202): as the sequence (P31268 116-202 W177C) above, with C62W counted along it
Chain of HOXC9 (Homo sapiens, UniProt P31274 178-260, R222W) (P31274 178-260 R222W): as the sequence (P31274 178-260) above, with R45W counted along it
Chain of ALX3 (Homo sapiens, UniProt O95076 139-225, N203S) (O95076 139-225 N203S): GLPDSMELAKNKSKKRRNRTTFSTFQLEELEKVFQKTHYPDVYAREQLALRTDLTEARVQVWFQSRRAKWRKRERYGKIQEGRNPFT
Chain of HOXB6 (Homo sapiens, UniProt P17509 132-218, K202E) (P17509 132-218 K202E): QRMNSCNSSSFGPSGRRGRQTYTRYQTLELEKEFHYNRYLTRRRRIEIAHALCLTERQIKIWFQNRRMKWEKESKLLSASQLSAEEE
Chain of ALX3 (Homo sapiens, UniProt O95076 139-225, N203Q) (O95076 139-225 N203Q): as the sequence (O95076 139-225 N203S) above, with S65Q counted along it
Chain of HOXC10 (Homo sapiens, UniProt Q9NYD6 254-340) (Q9NYD6 254-340): as the sequence (Q9NYD6 254-340 K271E) above, with E18K counted along it
Chain of HOXC9 (Homo sapiens, UniProt P31274 178-260, R193K) (P31274 178-260 R193K): as the sequence (P31274 178-260) above, with R16K counted along it
Chain of ALX3 (Homo sapiens, UniProt O95076 139-225, L168V) (O95076 139-225 L168V): as the sequence (O95076 139-225 N203S) above, with L30V, S65N counted along it
Chain of ALX3 (Homo sapiens, UniProt O95076 139-225, L168Q) (O95076 139-225 L168Q): as the sequence (O95076 139-225 N203S) above, with L30Q, S65N counted along it
Chain of ALX3 (Homo sapiens, UniProt O95076 139-225) (O95076 139-225): as the sequence (O95076 139-225 N203S) above, with S65N counted along it
Chain of MSX2 (Homo sapiens, UniProt P35548 130-214, R199I) (P35548 130-214 R199I): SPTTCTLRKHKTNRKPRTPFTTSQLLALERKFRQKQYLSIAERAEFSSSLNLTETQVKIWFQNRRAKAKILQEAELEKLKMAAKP
Chain of HOXB6 (Homo sapiens, UniProt P17509 132-218) (P17509 132-218): as the sequence (P17509 132-218 K202E) above, with E71K counted along it
Chain of MSX2 (Homo sapiens, UniProt P35548 130-214) (P35548 130-214): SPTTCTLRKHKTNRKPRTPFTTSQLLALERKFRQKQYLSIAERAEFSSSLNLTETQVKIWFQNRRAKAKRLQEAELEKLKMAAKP

In the case of AGGCCTGG, the binding signal was 8.45 upbm affinity estimate (log intensity, higher = more binding, comparable within an allelic series) in assay [1]; 8.94 upbm affinity estimate (log intensity, higher = more binding, comparable within an allelic series) in [2]; 8.43 upbm affinity estimate (log intensity, higher = more binding, comparable within an allelic series) in assay [3]; 9.48 upbm affinity estimate (log intensity, higher = more binding, comparable within an allelic series) in assay [4]; 8.44 upbm affinity estimate (log intensity, higher = more binding, comparable within an allelic series) in [5]; 8.97 upbm affinity estimate (log intensity, higher = more binding, comparable within an allelic series) in assay [6].

Turning to CTAGGCTC, the binding signal in assay [1] is 8.49 upbm affinity estimate (log intensity, higher = more binding, comparable within an allelic series); in assay [7] it was 8.33 upbm affinity estimate (log intensity, higher = more binding, comparable within an allelic series); in [3] it was 8.52 upbm affinity estimate (log intensity, higher = more binding, comparable within an allelic series); in assay [5] it was 8.53 upbm affinity estimate (log intensity, higher = more binding, comparable within an allelic series); in assay [8], 8.41 upbm affinity estimate (log intensity, higher = more binding, comparable within an allelic series).

As to GGTCGTTA, the binding signal in [1] is 9.98 upbm affinity estimate (log intensity, higher = more binding, comparable within an allelic series); in assay [9], 12.2 upbm affinity estimate (log intensity, higher = more binding, comparable within an allelic series); in assay [10], 12.2 upbm affinity estimate (log intensity, higher = more binding, comparable within an allelic series).

Turning to CCATAAAC, the binding signal in assay [1] is 9.33 upbm affinity estimate (log intensity, higher = more binding, comparable within an allelic series); in assay [11], 12.4 upbm affinity estimate (log intensity, higher = more binding, comparable within an allelic series); in assay [3], 11.8 upbm affinity estimate (log intensity, higher = more binding, comparable within an allelic series); in assay [12], 12.6 upbm affinity estimate (log intensity, higher = more binding, comparable within an allelic series); in [13] it was 10.8 upbm affinity estimate (log intensity, higher = more binding, comparable within an allelic series); in assay [14], 12.5 upbm affinity estimate (log intensity, higher = more binding, comparable within an allelic series). In addition, the binding signal in assay [15] is 12.1 upbm affinity estimate (log intensity, higher = more binding, comparable within an allelic series); in assay [10], 11.3 upbm affinity estimate (log intensity, higher = more binding, comparable within an allelic series); in [16], 11.8 upbm affinity estimate (log intensity, higher = more binding, comparable within an allelic series); in assay [5], 11.5 upbm affinity estimate (log intensity, higher = more binding, comparable within an allelic series); in [17], 10.8 upbm affinity estimate (log intensity, higher = more binding, comparable within an allelic series).

AATATAAT: the binding signal in [1] was 9.96 upbm affinity estimate (log intensity, higher = more binding, comparable within an allelic series); in assay [2] it was 10 upbm affinity estimate (log intensity, higher = more binding, comparable within an allelic series); in assay [18] it was 8.52 upbm affinity estimate (log intensity, higher = more binding, comparable within an allelic series); in [19], 10.7 upbm affinity estimate (log intensity, higher = more binding, comparable within an allelic series); in assay [20], 11.4 upbm affinity estimate (log intensity, higher = more binding, comparable within an allelic series); in [21], 9.35 upbm affinity estimate (log intensity, higher = more binding, comparable within an allelic series). Besides, the binding signal in assay [22] was 9.24 upbm affinity estimate (log intensity, higher = more binding, comparable within an allelic series); in [23] it was 8.65 upbm affinity estimate (log intensity, higher = more binding, comparable within an allelic series).

For the sequence CTCACGGC, the binding signal was 8.44 upbm affinity estimate (log intensity, higher = more binding, comparable within an allelic series) in assay [1]; 10 upbm affinity estimate (log intensity, higher = more binding, comparable within an allelic series) in assay [9]; 8.41 upbm affinity estimate (log intensity, higher = more binding, comparable within an allelic series) in assay [3]; 9.58 upbm affinity estimate (log intensity, higher = more binding, comparable within an allelic series) in assay [24]; 7.72 upbm affinity estimate (log intensity, higher = more binding, comparable within an allelic series) in assay [18]; 10 upbm affinity estimate (log intensity, higher = more binding, comparable within an allelic series) in [10]. Further, the binding signal in [25] was 9.43 upbm affinity estimate (log intensity, higher = more binding, comparable within an allelic series); in assay [20] it was 7.47 upbm affinity estimate (log intensity, higher = more binding, comparable within an allelic series); in [21], 7.78 upbm affinity estimate (log intensity, higher = more binding, comparable within an allelic series); in assay [5], 8.46 upbm affinity estimate (log intensity, higher = more binding, comparable within an allelic series); in assay [22] it was 7.81 upbm affinity estimate (log intensity, higher = more binding, comparable within an allelic series); in assay [26] it was 9.43 upbm affinity estimate (log intensity, higher = more binding, comparable within an allelic series). For the same sequence, in assay [23], the binding signal was 7.72 upbm affinity estimate (log intensity, higher = more binding, comparable within an allelic series).

Consider CCCGATGC, for which the binding signal in assay [1] is 8.47 upbm affinity estimate (log intensity, higher = more binding, comparable within an allelic series); in assay [11], 9.5 upbm affinity estimate (log intensity, higher = more binding, comparable within an allelic series); in assay [3], 8.13 upbm affinity estimate (log intensity, higher = more binding, comparable within an allelic series); in assay [12], 9.57 upbm affinity estimate (log intensity, higher = more binding, comparable within an allelic series); in assay [13] it was 9.52 upbm affinity estimate (log intensity, higher = more binding, comparable within an allelic series); in [14] it was 9.49 upbm affinity estimate (log intensity, higher = more binding, comparable within an allelic series). Further, the binding signal in [15] is 9.47 upbm affinity estimate (log intensity, higher = more binding, comparable within an allelic series); in assay [16], 9.71 upbm affinity estimate (log intensity, higher = more binding, comparable within an allelic series); in assay [5], 8.19 upbm affinity estimate (log intensity, higher = more binding, comparable within an allelic series); in assay [17], 9.68 upbm affinity estimate (log intensity, higher = more binding, comparable within an allelic series).

Consider CTATAAAC, for which the binding signal was 9.58 upbm affinity estimate (log intensity, higher = more binding, comparable within an allelic series) in assay [1]; 9.84 upbm affinity estimate (log intensity, higher = more binding, comparable within an allelic series) in [7]; 11.5 upbm affinity estimate (log intensity, higher = more binding, comparable within an allelic series) in [3]; 10.9 upbm affinity estimate (log intensity, higher = more binding, comparable within an allelic series) in assay [13]; 12.2 upbm affinity estimate (log intensity, higher = more binding, comparable within an allelic series) in assay [15]; 12 upbm affinity estimate (log intensity, higher = more binding, comparable within an allelic series) in [16]. Moreover, the binding signal is 11.2 upbm affinity estimate (log intensity, higher = more binding, comparable within an allelic series) in assay [5] and 8.92 upbm affinity estimate (log intensity, higher = more binding, comparable within an allelic series) in assay [8].
